Inconclusive results are not listed. Activity calls are given as the source filed them. The call rests on the fitted dose curve; in most records, active means well fitted cell-killing curve with a large enough effect in the repeat runs; inconclusive means weak or mixed curves, or effect the other way; inactive means no such curve, though single readings can be large or run the other way.
Assay: Caspase-3/7 induction in CHO-K1 cells by small molecules, qHTS cell viability counter screen (AID 1346979); further: nearly all actives have a fitted effect of over 35% in size
Details: CellTiter-Fluor fluorescence, 17 h; series mostly up to 92.4 µM; activity change, negative = cytotoxicity: at the top concentration
From the text: National Center for Advancing Translational Sciences [NCATS]
NIH Chemical Genomics Center [NCGC]
U.S. Environmental Protection Agency [EPA]
National Institutes of Environmental Health Sciences [NIEHS]
National Toxicology Program [NTP]
U.S. Food and Drug Administration [FDA]
Apoptosis is a process of programmed cell death and plays a central role in the development of multicellular organisms. It is a highly regulated process and induces cell death by activating caspases, which are the members of cysteine aspartic acid-specific protease (caspase) family. Caspases involved in apoptosis are classified by their mechanism of action as initiator caspases (caspase-2, -8, -9 and -10) and executioner caspases (caspase-3, -6, and -7). Inhibition of apoptosis results in number of cancers, autoimmune diseases, inflammatory diseases and viral infection. To identify small molecule compounds that induce apoptosis, a homogeneous, luminescent Caspase-Glo 3/7 assay was used. Wild type CHO-K1 cells were used to screen Tox21 libraries for identifying caspase-3/7 activity inducers. Also cytotoxicity of the compounds was tested in parallel by measuring the cell viability using CellTiter-Fluor assay system in the same wells.
Tox21 Assay Protocol Summary:
CHO-K1 cells were dispensed at 1,500 per well in 5uL of culture medium into white solid bottom 1536-well plates (Corning Life Sciences, Corning, NY) using a Multidrop Combi (Thermo Scientific, Waltham, MA) dispenser. The assay plates were incubated at 37 C and 5% CO2 for 5hr, and then 23nL of compounds dissolved in DMSO and positive control were transferred using a Pintool station (Wako, San Diego, CA). The assay plates were incubated at 37C and 5% CO2 for 17hr. For cytotoxicity read, after 16hr incubation at 37C, 1uL CellTiter-Fluor reagent (Promega Corporation, Madison, WI) was added to each well of the assay plates using Flying Reagent Dispenser (FRD, Aurora Discovery, San Diego, CA). After 1hr incubation at 37C and 5% CO2, the fluorescence signal was quantified using a ViewLux plate reader (PerkinElmer, Shelton, CT).
On the % scale 0 is the no-effect control and ±100 the full control effect.

Question: Which “activity change, negative = cytotoxicity” value does the source give for CCCc1ccc(O)c(OC)c1 here?
Answer: 11.8% (inactive)

Question: For CC[N+](C)(CC)CC, which “activity change, negative = cytotoxicity” value is on record?
Answer: -0.454% (inactive)

Question: With CCCCOCCCC as the molecule, how does the “activity change, negative = cytotoxicity” value read?
Answer: -2% (inactive)

Question: For O=C(O)/C=C(\CC(=O)O)C(=O)O, which “activity change, negative = cytotoxicity” value is on record?
Answer: 8.18% [at 42.5 µM] (inactive)

Question: With CC(C)CC(O)Cc1ccccc1 (stereo not given) as the molecule, how does the “activity change, negative = cytotoxicity” value read?
Answer: 2% (inactive)

Question: For C=CCN(CC=C)CC=C, which “activity change, negative = cytotoxicity” value is on record?
Answer: 5.33% (inactive)

Question: For NC(=O)CC[C@@H](N)C(=O)O, which “activity change, negative = cytotoxicity” value is on record?
Answer: -9.1% [at 42.5 µM] (inactive)

Question: With CN(C)c1ccncc1 as the molecule, how does the “activity change, negative = cytotoxicity” value read?
Answer: 2.4% (inactive)

Question: For CC(=O)OC1CCC(C(C)(C)C)CC1 (stereo not given), which “activity change, negative = cytotoxicity” value is on record?
Answer: 4.62% (inactive)

Question: With CCCCCC(=O)CC as the molecule, how does the “activity change, negative = cytotoxicity” value read?
Answer: 0.923% (inactive)

Question: For CC(C)(C)OC=O, which “activity change, negative = cytotoxicity” value is on record?
Answer: 0.44% (inactive)

Question: Which “activity change, negative = cytotoxicity” value does the source give for CCCCS here?
Answer: 10.8% (inactive)

Question: Which “activity change, negative = cytotoxicity” value does the source give for Cc1ccc(Br)cc1 here?
Answer: -2.13% (inactive)

Question: Which “activity change, negative = cytotoxicity” value does the source give for CC(=O)OC/C=C(/C)CCC=C(C)C here?
Answer: 10.7% (inactive)

Question: With O=S(=O)(O)c1cc(I)c(O)c2ncccc12 as the molecule, how does the “activity change, negative = cytotoxicity” value read?
Answer: -2.15% [at 42.5 µM] (inactive)

Question: For N[C@H]1C(O)O[C@H](CO)[C@@H](O)[C@@H]1O (stereo not given in full), which “activity change, negative = cytotoxicity” value is on record?
Answer: 0.531% [at 42.5 µM] (inactive)

Question: Which “activity change, negative = cytotoxicity” value does the source give for COCCCOc1cc(C[C@@H](C[C@H](N)[C@@H](O)C[C@H](C(=O)NCC(C)(C)C(N)=O)C(C)C)C(C)C)ccc1OC here?
Answer: 9.09% [at 42.5 µM] (inactive)

Question: Which “activity change, negative = cytotoxicity” value does the source give for O=S(=O)(O)c1ccc(Cl)cc1 here?
Answer: 12.4% (inactive)

Question: With CC(=O)c1ccc(O)c(C(N)=O)c1 as the molecule, how does the “activity change, negative = cytotoxicity” value read?
Answer: 11.3% [at 42.5 µM] (inactive)

Question: With CC(=O)Nc1ccc(S(=O)(=O)Nc2cc(C)on2)cc1 as the molecule, how does the “activity change, negative = cytotoxicity” value read?
Answer: 13.4% [at 42.5 µM] (inactive)

Question: Which “activity change, negative = cytotoxicity” value does the source give for CC(=O)c1c(C)cc(C(C)(C)C)cc1C here?
Answer: 0.205% (inactive)

Question: Which “activity change, negative = cytotoxicity” value does the source give for CC(C)C[P+](C)(CC(C)C)CC(C)C here?
Answer: 1.78% (inactive)

Question: Which “activity change, negative = cytotoxicity” value does the source give for CN(C)CCc1c[nH]c2ccc(C[C@H]3COC(=O)N3)cc12 here?
Answer: 9.52% [at 42.5 µM] (inactive)

Question: Which “activity change, negative = cytotoxicity” value does the source give for CC(CN1CC(=O)NC(=O)C1)N1CC(=O)NC(=O)C1 (stereo not given) here?
Answer: -8.51% (inactive)

Question: With CC(CC(=O)Cl)CC(C)(C)C (stereo not given) as the molecule, how does the “activity change, negative = cytotoxicity” value read?
Answer: 5.42% (inactive)

Question: Which activity change, negative = cytotoxicity does the source give for N=C(N)N1CCc2ccccc2C1 here?
Answer: 6.67% [at 8.39 µM] (inactive)

Question: For CC1(C)C(=O)C(C)(C)C1=O, which “activity change, negative = cytotoxicity” value is on record?
Answer: 5.47% (inactive)

Question: Which “activity change, negative = cytotoxicity” value does the source give for C/C(Cl)=C/CCl here?
Answer: 1.05% (inactive)

Question: For N#Cc1ccccc1C#N, which “activity change, negative = cytotoxicity” value is on record?
Answer: 7.66% (inactive)

Question: With CC(C)C(C)C as the molecule, how does the “activity change, negative = cytotoxicity” value read?
Answer: 10.3% (inactive)

Question: Which “activity change, negative = cytotoxicity” value does the source give for CC(C)c1cc(C(C)C)cc(C(C)C)c1 here?
Answer: 9.61% (inactive)

Question: With CC1(C)CC(N)CC(C)(C)N1 as the molecule, how does the “activity change, negative = cytotoxicity” value read?
Answer: 1.22% (inactive)

Question: For CCCCCCCCC1CO1 (stereo not given), which “activity change, negative = cytotoxicity” value is on record?
Answer: 4% (inactive)

Question: Which activity change, negative = cytotoxicity does the source give for C=CCCCCCCCCCCCCCC here?
Answer: 5.54% [at 19 µM] (inactive)

Question: With Cc1nnc(C(=O)NC(C)(C)c2nc(C(=O)NCc3ccc(F)cc3)c(O)c(=O)n2C)o1 as the molecule, how does the “activity change, negative = cytotoxicity” value read?
Answer: 1.82% [at 42.5 µM] (inactive)

Question: Which “activity change, negative = cytotoxicity” value does the source give for C=CC(C)(CCC=C(C)C)OC(=O)C(C)C (stereo not given) here?
Answer: 3.43% (inactive)

Question: For CCCCCCCCOCCC#N, which “activity change, negative = cytotoxicity” value is on record?
Answer: -1.63% (inactive)

Question: For O=C(O)CCC(=O)Nc1ccc(S(=O)(=O)Nc2nccs2)cc1, which “activity change, negative = cytotoxicity” value is on record?
Answer: 6.86% [at 42.5 µM] (inactive)

Question: With COc1cc(S(N)(=O)=O)cc(C(=O)O)c1OC as the molecule, how does the “activity change, negative = cytotoxicity” value read?
Answer: 0.574% [at 42.5 µM] (inactive)

Question: For C/C=C/C(=O)CCCC, which “activity change, negative = cytotoxicity” value is on record?
Answer: 5.92% (inactive)

Reference: PubChem BioAssay (Tox21)
